Screening results deposited in PubChem by National Center for Advancing Translational Sciences (NCATS).
Sampled rows, rich in hits. Any-hit rate of the full collection: about 2.1%.
aSyn rescue: qHTS of alpha-syn Inhibitors. actives 0.14% (n = 370,000). AID 652106, 2013. Potency, µM (series often up to 46.1 µM), without a hit: at the top dose growth rescue (activation), usual class: activators. Yeast expressing alpha-synuclein, growth rescue, BacTiter-Glo, 24 h; note: % of control where 0% means no effect; nearly all actives have a fitted effect of over 65% in size
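Rescue of yeast growth: cells expressing toxic alpha-synuclein, induced in galactose at OD600 0.02, incubated with compound 24 h at 30 C. ATP luminescence quantified growth; inhibitors of toxicity appear as activators.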
Abeta yeast res: qHTS for compounds that reverse cellular toxicity of Amyloid beta (A-beta) peptide in yeast: Primary Screen; Potency, µM (titrated, usually from 46.1 µM), most hits filed as activators; yeast expressing A-beta42, growth rescue, OD600, 48 h; response scale: 0% DMSO, 100% iron-clioquinol control; actives 0.063% (n = 410,000); note: nearly all actives have a fitted effect of over 55% in size
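Growth rescue measured by 600 nm absorbance after 48 h yeast culture at 30 C with compound. Values normalized between DMSO and an equimolar ferric chloride plus clioquinol control.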
FUS suppressor: qHTS for Suppressors of FUS Proteinopathy: Primary screen using FUS-linked yeast assay; S. cerevisiae FUS-expressing, growth rescue, OD600, 24 h; Potency, µM (titrated, usually from 76.6 µM), usual class: activators; actives 0.24% (n = 390,000);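 note: plate controls were DMSO vehicle for no effect and reference control for full effect; nearly all actives have a fitted effect of over 55% in size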
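Compound concentration series was pinned onto galactose-induced FUS-expressing yeast seeded at OD 0.005. Plates sat 24hr at 30C; absorbance at 600 nm gave growth. DMSO served as background control.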
TDP43 rescue: qHTS of TDP-43 Inhibitors; Potency, µM (highest dose often 46.1 µM), for inactives: at the highest dose growth rescue (activation), usual class: activators; actives 1.8% (n = 410,000); TDP-43 expressing yeast growth rescue, BacTiter-Glo, 24 h; AID 652104, 2013; note: % of control where 0% means no effect; nearly all actives have a fitted effect of over 50% in size
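Yeast cells expressing TDP-43 under galactose induction are exposed to compounds for 24 hr at 30 deg C. BacTiter-Glo luminescence measures growth, so protective compounds score as activators.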
Active calls of the source: *; i = inactive; ? = inconclusive; nt = not tested or not shown; [ ] = another dose, or the depositor's remark. Calls come from the whole dose curve; as a rule, active = well fitted curve in the direction sought with a large enough effect; inconclusive = small, poorly fitted or top-dose-only effect, or another doubt; inactive = no such curve, though single readings can be large; an effect the other way counts as inactive or inconclusive. Potency is the fitted concentration of half-maximal effect.

SMILES	aSyn rescue	Abeta yeast res	FUS suppressor	TDP43 rescue
COC(=O)C[C@@H]1CC[C@@H]2[C@@H](COc3ccc(NC(=O)Nc4ccc(F)cc4)cc3C(=O)N2C)O1	nt	nt	i	nt
COc1cccc(C2=C(C(C)=O)Sc3nnc(C4CCCCC4)n3N2C(C)=O)c1	nt	i	i	?
Cc1c([N+](=O)[O-])cnc(Sc2ccccc2)c1[N+](=O)[O-]	-23.8%	i	i	22.4µM*
CC(C)C[C@@H]1COc2cc(Br)ccc2S(=O)(=O)N1Cc1cn(CCC2OCCCO2)nn1	nt	nt	i	nt
CCC[C@@H](/C=C/C(=O)OC(C)(C)C)Sc1ccc(N)cc1	nt	nt	i	nt
Cc1ccc(CN2CCCCC(NC(=O)c3ccc(F)c(F)c3)C2=O)cc1 (configuration not stated)	nt	nt	i	nt
Cc1csc(NC(=O)Cc2ccc(Cl)cc2)n1	-5.7%	i	i	?
CC(C)CC(=O)Nc1ccc(N2CCN(C(=O)c3cccs3)CC2)cc1	0.4%	i	i	-21.7%
COc1ccc(-c2ccccc2)cc1NC(=O)C1(C)CCN1C(=O)C(C)C (configuration not stated)	2.4%	i	?	35.5µM*
CC(C)(C)c1cc(NC(=O)COC(=O)c2ccccc2)n(-c2ccccc2)n1	5.4%	i	i	?
Cc1cc(C)n2nc(NCc3cccc(Br)c3)nc2n1	1.6%	i	i	14.1µM*
COc1cc(C=NN2CCN(C(c3ccccc3)c3ccccc3)CC2)cc(OC)c1OC(C)=O	nt	nt	i	nt
O=S(=O)(Nc1ccccc1Br)c1cccc2cccnc12	11.0%	i	i	15.6%
COc1ccc(C(=O)/C=C2/C(=O)Nc3ccccc32)cc1	-52.7%	i	i	2.82µM*
COC(=O)[C@]12C[C@H](CC(=O)N3CCN(C(=O)c4ccco4)CC3)C(=O)N(CCc3ccc(OC)c(OC)c3)C1=C[C@H](C(C)C)O[C@@H]2C1CC1	nt	nt	i	nt
Cc1cccc(C)c1OCC(=O)NCC1COc2ccccc2O1 (configuration not stated)	1.7%	i	i	15.8µM*
COc1ccc(-c2cc(-c3ccccc3)c(C#N)c(S(C)=O)n2)cc1 (configuration not stated)	5.9%	i	i	17.8µM*
CCCCCC/C=N/Nc1nnc(Cc2ccccc2)c(=O)[nH]1	-4.5%	i	i	20µM*
CCOc1cc(C(=O)N2CCC(CC3CC(c4ccccc4)=NO3)(C(=O)NCc3ccc(OC)cc3)CC2)cc(OCC)c1OCC (configuration not stated)	0.1%	i	17.8µM*	2.0%
Oc1ccc(Br)cc1-c1cc(-c2ccco2)[nH]n1	-21.7%	i	i	12.6µM*
OC(c1ccc(F)c(F)c1)c1nc(-c2cnc3ccccc3c2)cs1 (configuration not stated)	10.3%	i	i	22.4µM*
O=C1CCC[C@H]2CC3(CC[C@]24CCCN14)OCCO3	nt	nt	i	nt
O=C(Cc1ccccc1)NCC(=O)OCC(=O)c1ccc2ccccc2c1	-1.1%	nt	nt	nt
COc1ccccc1-c1noc(-c2cccnc2)n1	4.0%	i	i	11.2µM*
Cc1ccc(NC(=O)N2CCC(N(C)CCC(C)C)CC2)cc1F	nt	nt	i	nt
SMILES	aSyn rescue	Abeta yeast res	FUS suppressor	TDP43 rescue
Cc1ccccc1C(=O)n1ccc2ccc(-c3ccc4ccn(Cc5ccc(C#N)cc5)c4c3)cc21	nt	nt	i	nt
CCOC(=O)c1[nH]c2c(c1Cc1ccccc1)C(=O)CC(c1ccccc1)C2 (configuration not stated)	nt	i	i	12.6µM*
COCCCN1C(=O)[C@H](CC(=O)NCCCCc2ccccc2)[C@]2(C(=O)OC)CCCCC=C12	nt	nt	i	nt
Cc1nnc(SCc2ccc(Cl)cc2)c2cc3occc3n12	nt	i	?	22.2%[9.22 µM]
Cc1ccccc1CN1CCCCC(NC(=O)Cc2cccs2)C1=O (configuration not stated)	nt	nt	i	nt
COc1ccc(-c2nc(C)c(CCNC(=O)C(=O)Nc3cc(C)cc(C)c3)s2)cc1OC	9.6%	i	i	23.1%
O=C(Nc1cc(Cl)ccc1-n1cncn1)c1ccc([N+](=O)[O-])o1	-27.7%	i	i	14.1µM*
Cc1cc(S(=O)(=O)c2ccc(Cl)cc2)nc(S(=O)(=O)c2ccc(Cl)cc2)c1C#N	-73.4%	i	i	3.55µM*
Oc1c(Cl)cc(Cl)cc1/C=N/NC(=S)NC1CC2C=CC1C2 (configuration not stated)	1.0%	?	i	-6.4%[1.82 µM]
Cc1ccc(C)c(N/N=C2\CCCNC2=O)c1	-17.4%	i	nt	20µM*
O=C(NCCc1csc(-c2ccc(C(F)(F)F)cc2)n1)c1ccc(F)c(F)c1	-4.2%	i	?	25.1µM*
Cc1ccc(OCCOc2cccc(Br)c2)c([N+](=O)[O-])n1	1.8%	i	i	14.1µM*
COc1ccc(-c2cc(C#N)nc(Cl)n2)cc1	-9.3%	i	i	3.98µM*
COc1ccc(S(=O)(=O)NCCc2sc(-c3cccc(F)c3)nc2C)cc1	nt	i	i	25.1µM*
COc1ccc(-c2csc(C(O)c3ccc(F)c(F)c3)n2)cc1 (configuration not stated)	11.2µM*	i	i	?
CC1(C)Cc2c(c(N3CCOCC3)nc3snc(Br)c23)CO1	3.7%	i	i	15.8µM*
COc1ccc(/C=C/c2c(-c3ccc(OC)cc3)sc3ccc(N4CCOCC4)cc23)cc1	1.2%	i	i	4.6%
C[C@H]1CCCN1c1cccc2c1S(=O)(=O)N(C1CC1)CCCO2	nt	nt	i	nt
C[C@@H](N)P(=O)(O)C[C@H](Cc1ccccc1)C(=O)O	nt	nt	i	nt
CCN(CC(=O)NC(C)(C)C)C(=O)COc1c(Cl)cc(Cl)c2ccc(C)nc12	9.5%	?	i	28.2µM*
CCn1cc(C(=O)NC(=S)Nc2ccccc2[N+](=O)[O-])cn1	1.1%	i	i	-13.8%
O=S1(=O)c2ccc(Br)cc2OC[C@@H](Cc2ccccc2)N1Cc1cn(CCC2OCCO2)nn1	nt	nt	i	nt
CC1(C(=O)Nc2ccc3c(c2)OCO3)CCN1C(=O)C1(c2ccc(Cl)cc2)CC1 (configuration not stated)	1.6%	i	?	0.0%
Cc1cc(C(=O)CSc2nnc(-c3ccncc3)n2-c2ccccc2)c(C)n1C	-8.8%	i	31.6µM*	-6.2%
COc1ccc(-c2nc3sc(CCNS(=O)(=O)c4c(C)cc(C)cc4C)c(C)n3n2)cc1	nt	?	i	35.5µM*
Cc1cccc(OCc2nc(C#N)c(NCc3ccccc3Cl)o2)c1	nt	i	i	28.2µM*
COc1cccc(N2CCN(CC(=O)NCc3c(F)cccc3F)CC2)c1	nt	nt	i	nt
Clc1ccc(C2Nc3cccc4cccc(c34)N2)c(Cl)c1	16.3%	?	i	nt
